19 molecules from PubChem BioAssay can be followed below.

Unmarked numbers belong to inactive results. For some assays here: Measured potencies and affinities stand elsewhere. Active and inactive are the calls of the source. Unless noted, the rule behind the calls is not given here.

Assay [1] in a line: antimalarial activity against Dd2 strain (AID 2302;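 active = growth inhibition above 50% at the single 2 µM test dose, taken to imply half-maximal potency below 2 µM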;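 note: 0% = DMSO untreated growth and 100% = chloroquine plus artemisinin killed control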). The note with it: P. falciparum Dd2 in RBCs, LDH growth readout, 72 h; at 2 µM; hits give high values.
Assay [2] is described as follows: HepG2 cytotoxicity, primary screen, cytotoxicity control for P. falciparum antimalarial project, cell-based, ATP luminescence (AID 2303;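 active = inhibition above 50%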;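 note: 0% = DMSO wells and 100% = digitonin-killed cells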). The note with it: HepG2 viability, 24-48 h, at 10 µM, hits give high values.
For assay [3], the target named is L-lactate dehydrogenase (Plasmodium falciparum (isolate CDC / Honduras)) (UniProt Q27743). Briefly: PfLDH activity inhibition – cell lysate, 3D7 strain, counter-screen for P. falciparum growth inhibition project (AID 2304).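 Note: 0% = vehicle and 100% = reference inhibitor.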 The note with it: P. falciparum 3D7 crude extract, LDH APAD/NBT absorbance; at 2 µM; hits give high values.
Chain of L-lactate dehydrogenase (Plasmodium falciparum (isolate CDC / Honduras)) (Q27743 whole entry, looked up): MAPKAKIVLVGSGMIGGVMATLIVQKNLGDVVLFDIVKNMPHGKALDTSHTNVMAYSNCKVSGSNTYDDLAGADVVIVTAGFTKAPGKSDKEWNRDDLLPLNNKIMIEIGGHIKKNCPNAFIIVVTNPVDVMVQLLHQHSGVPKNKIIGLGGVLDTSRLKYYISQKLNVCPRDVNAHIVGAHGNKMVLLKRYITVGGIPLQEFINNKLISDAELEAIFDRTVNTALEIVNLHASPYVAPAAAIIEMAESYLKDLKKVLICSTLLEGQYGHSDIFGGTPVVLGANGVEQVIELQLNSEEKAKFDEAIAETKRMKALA
A short description of assay [4]: inhibition of 3D7 malaria parasite growth – strain 3D7 (AID 2306).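 Note: 0% = DMSO wells and 100% = chloroquine plus artemisinin control wells.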 The note with it: P. falciparum 3D7 erythrocytic growth, LDH absorbance, 72 h; at 2 µM; hits give high values.
In assay [5] the target is Calcium-dependent protein kinase 1 (Plasmodium falciparum (isolate 3D7)) (UniProt P62344). Briefly: PfCDPK1 kinase inhibitors, biochemical, TCAMS library (AID 1159585; cut-off not given, nearly all actives have IC50 up to about 0.98 µM;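 note: inhibitors leave more ATP so luminescence rises with inhibition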). The note with it: recombinant PfCDPK1, Kinase-Glo ATP depletion luminescence.
Chain of Calcium-dependent protein kinase 1 (Plasmodium falciparum (isolate 3D7)) (P62344 whole entry, looked up): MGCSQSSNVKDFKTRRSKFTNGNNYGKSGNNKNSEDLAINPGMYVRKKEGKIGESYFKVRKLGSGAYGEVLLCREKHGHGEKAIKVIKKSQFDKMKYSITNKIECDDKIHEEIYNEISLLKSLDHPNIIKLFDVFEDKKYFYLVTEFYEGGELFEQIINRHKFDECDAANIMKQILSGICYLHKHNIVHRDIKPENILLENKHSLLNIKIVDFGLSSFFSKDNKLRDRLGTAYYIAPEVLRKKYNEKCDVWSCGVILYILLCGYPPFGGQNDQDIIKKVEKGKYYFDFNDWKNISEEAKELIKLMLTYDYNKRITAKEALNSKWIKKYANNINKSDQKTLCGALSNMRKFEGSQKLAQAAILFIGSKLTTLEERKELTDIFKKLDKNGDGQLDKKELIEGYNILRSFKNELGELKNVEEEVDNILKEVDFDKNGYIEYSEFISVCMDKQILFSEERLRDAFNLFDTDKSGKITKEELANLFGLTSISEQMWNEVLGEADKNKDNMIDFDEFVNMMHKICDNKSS
In assay [6] the target is Plasmodium falciparum protein kinase 6 (PK6, PF3D7_1337100) (UniProt Q8IDW1). Briefly: PfPK6 kinase inhibitors, biochemical, TCAMS library (AID 1159586). Particulars: recombinant PfPK6, Kinase-Glo ATP depletion luminescence.
Chain of Plasmodium falciparum protein kinase 6 (PK6, PF3D7_1337100) (Q8IDW1 1-305): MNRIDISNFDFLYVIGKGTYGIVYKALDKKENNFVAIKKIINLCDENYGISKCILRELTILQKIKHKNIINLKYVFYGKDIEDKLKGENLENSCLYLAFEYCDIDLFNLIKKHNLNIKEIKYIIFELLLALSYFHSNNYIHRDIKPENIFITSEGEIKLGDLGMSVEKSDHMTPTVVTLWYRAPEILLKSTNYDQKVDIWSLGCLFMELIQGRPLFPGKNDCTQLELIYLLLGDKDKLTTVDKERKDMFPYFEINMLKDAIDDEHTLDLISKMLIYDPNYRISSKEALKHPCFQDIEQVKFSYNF
Assay [7] concerns the target Protein kinase 7 (PK7), Plasmodium falciparum 3D7 (PF3D7_0213400) (UniProt Q7YTF7). Briefly: inhibition of Plasmodium PK7 catalytic activity – biochemical, TCAMS antimalarial set, Kinase-Glo luminescence (AID 1159587). Particulars: recombinant PfPK7, Kinase-Glo ATP depletion luminescence. For orientation: In Kinase-Glo more light means more ATP remaining.
The target of assay [8] is Calcium-dependent protein kinase 4 (Plasmodium falciparum (isolate 3D7)) (UniProt Q8IBS5). Briefly: PfCDPK4 kinase inhibitors, biochemical, TCAMS library (AID 1159588; cut-off not given, nearly all actives have IC50 up to about 0.91 µM). The note with it: recombinant PfCDPK4, Kinase-Glo ATP depletion luminescence.
Chain of Calcium-dependent protein kinase 4 (Plasmodium falciparum (isolate 3D7)) (Q8IBS5 whole entry, looked up): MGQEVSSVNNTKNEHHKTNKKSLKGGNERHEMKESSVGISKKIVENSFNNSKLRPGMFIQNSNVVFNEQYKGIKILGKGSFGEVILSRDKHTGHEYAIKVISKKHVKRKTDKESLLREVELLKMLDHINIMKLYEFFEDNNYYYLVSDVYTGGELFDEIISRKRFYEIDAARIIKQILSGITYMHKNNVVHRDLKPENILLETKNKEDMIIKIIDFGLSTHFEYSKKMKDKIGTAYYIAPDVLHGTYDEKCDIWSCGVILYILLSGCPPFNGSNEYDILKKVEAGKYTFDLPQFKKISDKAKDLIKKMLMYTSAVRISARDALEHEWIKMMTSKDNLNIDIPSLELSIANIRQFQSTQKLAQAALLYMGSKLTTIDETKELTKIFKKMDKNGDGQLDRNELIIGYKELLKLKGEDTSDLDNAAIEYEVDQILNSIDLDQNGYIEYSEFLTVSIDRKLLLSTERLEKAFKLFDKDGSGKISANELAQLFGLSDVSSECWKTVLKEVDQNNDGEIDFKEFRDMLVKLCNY

Chain of Protein kinase 7 (PK7), Plasmodium falciparum 3D7 (PF3D7_0213400) (Q7YTF7 1-343): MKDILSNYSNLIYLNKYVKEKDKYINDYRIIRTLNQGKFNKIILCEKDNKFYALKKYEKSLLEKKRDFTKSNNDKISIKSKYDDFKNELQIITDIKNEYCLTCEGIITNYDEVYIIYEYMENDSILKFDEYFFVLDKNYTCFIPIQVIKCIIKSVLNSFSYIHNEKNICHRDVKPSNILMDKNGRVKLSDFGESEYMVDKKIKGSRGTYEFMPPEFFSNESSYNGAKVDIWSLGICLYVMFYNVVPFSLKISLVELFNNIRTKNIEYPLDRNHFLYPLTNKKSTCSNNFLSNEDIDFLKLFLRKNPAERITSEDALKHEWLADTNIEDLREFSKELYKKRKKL

A word on the inhibition: it is the drop in the measured response relative to a control, in per cent. Turning to `C[C@H](Cc1ccc(OCCCCCCOc2ccc(C[C@@H](C)NC[C@H](O)c3cccc(Cl)c3)cc2)cc1)NC[C@H](O)c1cccc(Cl)c1`, the growth inhibition in assay [1] and in assay [4] was 99% (active) each time. In addition, the inhibition in assay [2] was 99% (active); in assay [3], 3%. In addition, the outcome in assay [5], in assay [6], in assay [7] and in assay [8] was inactive.

As for `CCCC(CNCc1ccc(Cl)c(C(F)(F)F)c1)CNc1nc2ccncc2[nH]1` (configuration not stated), the figures for the growth inhibition in assay [1] and in assay [4] were 8% and 99% (active), respectively. For the same molecule, the inhibition in assay [2] is 26%; in assay [3], -1%. Further, the result in assay [5], in assay [6], in assay [7] and in assay [8] was inactive.

In the case of `Cc1ccc(/C=C/C(=O)N2CCC(CCN3CCC(c4c[nH]c5ccccc45)CC3)CC2)cc1C`, the values for the growth inhibition in assay [1] and in assay [4] were 5% and 94% (active), respectively. The inhibition was 50% (active) in assay [2] and -2% in assay [3]. The outcome in assay [5], in assay [6], in assay [7] and in assay [8] was inactive.

`N#CCCN1CCN(Cc2ccc(-c3ccc(-c4nc5ccc(F)cc5[nH]4)s3)cc2)CC1`: the growth inhibition in assay [1] was 38%; in assay [4], 99% (active). In addition, the inhibition was 58% (active) in assay [2] and 6% in assay [3]. The result in assay [5], in assay [6], in assay [7] and in assay [8] was inactive.

On to `FC(F)(F)c1ccc2nc(-c3ccc(-c4cccc(CNCC5CCCO5)c4)cc3)[nH]c2c1` (configuration not stated), for which the growth inhibition in assay [1] is 100% (active); in assay [4], 101% (active). The values for the inhibition in assay [2] and in assay [3] were 36% and -5%, respectively. The outcome in assay [5], in assay [6], in assay [7] and in assay [8] was inactive.

On to `CSc1ccc2ccccc2c1CNCCCCCCNCc1c(SC)ccc2ccccc12`, for which the values for the growth inhibition in assay [1] and in assay [4] were 74% (active) and 99% (active), respectively. The results for the inhibition in assay [2] and in assay [3] were 83% (active) and 3%, respectively. Besides, the outcome in assay [5], in assay [6], in assay [7] and in assay [8] was inactive.

`O=C(Nc1ccccc1)N(Cc1ccc(-c2cccc(CNC3CCCC3)c2)cc1)C1CCN(Cc2ccccc2)CC1`: the growth inhibition in assay [1] was 67% (active); in assay [4], 101% (active). For the same molecule, the inhibition in assay [2] was 43%; in assay [3], 1%. The result in assay [5], in assay [6], in assay [7] and in assay [8] was inactive.

As to `Nc1nc(N)c2nc(C3CC=CCC3)c(N)nc2n1` (configuration not stated), the growth inhibition in assay [1] was 0%; in assay [4], 95% (active). Also, the inhibition was 67% (active) in assay [2] and -5% in assay [3]. Further, the result in assay [5], in assay [6], in assay [7] and in assay [8] was inactive.

Turning to `CCN(CC)C(=NCCCCCCN=C(/N=C(/N)Nc1ccc(C)cc1)N(CC)CC)/N=C(/N)Nc1ccc(C)cc1`, the growth inhibition was 98% (active) in assay [1] and 97% (active) in assay [4]. In addition, the results for the inhibition in assay [2] and in assay [3] were 10% and -3%, respectively. Besides, the result in assay [5], in assay [6], in assay [7] and in assay [8] was inactive.

As to `NC1CCN(Cc2ccc(-c3cccc(-c4nc5ccccc5[nH]4)c3)cc2)C1` (configuration not stated), the growth inhibition is -3% in assay [1] and 98% (active) in assay [4]. The values for the inhibition in assay [2] and in assay [3] were 19% and 5%, respectively. Also, the result in assay [5], in assay [6], in assay [7] and in assay [8] was inactive.

On to `COc1ccc2c(NN=Cc3ccc(F)cc3)cc(C)nc2c1`, for which the growth inhibition in assay [1] is 99% (active); in assay [4], 101% (active). Further, the inhibition in assay [2] is 4%; in assay [3], -3%. In addition, the result in assay [5], in assay [6], in assay [7] and in assay [8] was inactive.

In the case of `Nc1nc(N)c2cc(C#Cc3ccc(-c4ccccc4)cc3)ccc2n1`, the growth inhibition in assay [1] was 3%; in assay [4], 94% (active). In addition, the inhibition in assay [2] was 20%; in assay [3] it was 0%. Also, the outcome in assay [5], in assay [6], in assay [7] and in assay [8] was inactive.

For `Cc1cc(NCCCCCCN)nc(Nc2ccc(Cl)cc2)n1`, the growth inhibition is 26% in assay [1] and 100% (active) in assay [4]. The inhibition in assay [2] is 25%; in assay [3], 1%. Also, the outcome in assay [5], in assay [6], in assay [7] and in assay [8] was inactive.

Turning to `COc1cccc2cc(C(=O)N[C@@H](CC(C)C)C(=O)N[C@H](/C=N/N3CC(=O)NC3=O)CC(C)C)oc12`, the growth inhibition in assay [1] was 64% (active); in assay [4] it was 86% (active). In addition, the inhibition in assay [2] was 3%; in assay [3] it was 2%. Further, the result in assay [5], in assay [6], in assay [7] and in assay [8] was inactive.

As for `Cc1cc(CNC(=O)[C@H](CC2CCCCC2)Nc2ccc(C#N)c3ccccc23)c(C(F)(F)F)o1`, the growth inhibition was 55% (active) in assay [1] and 87% (active) in assay [4]. Further, the inhibition in assay [2] was 13%; in assay [3], 3%. Moreover, the result in assay [5], in assay [6], in assay [7] and in assay [8] was inactive.

For the molecule `CCc1nc(N)nc(N)c1-c1cccc(Cl)c1`, the growth inhibition in assay [1] was 1%; in assay [4], 94% (active). Besides, the inhibition in assay [2] is 60% (active); in assay [3] it was 2%. The result in assay [5], in assay [6], in assay [7] and in assay [8] was inactive.

Turning to `Cc1[nH]c(C)c(-c2ccc(-c3ccc(C(F)(F)F)cc3C(F)(F)F)nc2)c(=O)c1Br`, the growth inhibition in assay [1] and in assay [4] was 97% (active) in each case. Moreover, the inhibition was 30% in assay [2] and 5% in assay [3]. The result in assay [5], in assay [6], in assay [7] and in assay [8] was inactive.

Regarding `O=C(c1ccc(Cl)cc1)N1CCCC(C(=O)N(Cc2nnc(-c3ccccc3Cl)o2)C2CC2)C1` (configuration not stated), the figures for the growth inhibition in assay [1] and in assay [4] were 96% (active) and 95% (active), respectively. Further, the inhibition in assay [2] was 10%; in assay [3] it was 0%. Besides, the result in assay [5], in assay [6], in assay [7] and in assay [8] was inactive.

In the case of `O=C(Nc1ccc2c(c1)CCC2)c1nc(N2CCN(c3ccncc3)CC2)ccc1Cl`, the growth inhibition in assay [1] was 97% (active); in assay [4], 101% (active). For the same molecule, the values for the inhibition in assay [2] and in assay [3] were 55% (active) and -1%, respectively. Besides, the outcome in assay [5], in assay [6], in assay [7] and in assay [8] was inactive.
